FGF22 binding = binders of recombinant human FGF22 by thermal shift. SYPRO orange fluorescence; percent of sucrose octasulfate shift, DMSO zero. AID 651658. hit rate 1.5% among 340,000. activity (Tm shift, normalised), % at 9.99 µM;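 active means mean Tm shift, scaled 0 neutral to 100 positive control, at about 1.3% or above, every replicate too, limit read from the data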
Target sequence (Q9HCT0 whole entry, looked up): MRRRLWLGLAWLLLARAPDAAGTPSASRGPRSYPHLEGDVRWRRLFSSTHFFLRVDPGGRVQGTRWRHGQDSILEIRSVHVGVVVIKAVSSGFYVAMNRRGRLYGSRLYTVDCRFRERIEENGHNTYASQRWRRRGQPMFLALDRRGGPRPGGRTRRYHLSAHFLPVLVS
esBAF inh = blocks esBAF chromatin remodeling in mouse ES cells. reporter increase, % at 12.5 µM. hit rate 2% among 350,000. Bmi1-luciferase knock-in reporter, 24 h; 100% = twice the neutral-well signal; in the data active means activation above about 40%;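 further: 0% = median of the plate's neutral control wells and 100% = double that signal; a rise in the Bmi1 reporter signal indicates esBAF inhibition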
AF4-AF9 inh = inhibitors of human MLL-AF4/AF9 interaction. AlphaScreen, biotin-AF4 peptide binding to FLAG-AF9. inhibition, % at 10 µM. hit rate 0.47% among 350,000. AID 651704;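 active means every replicate reaching a set inhibition limit, whatever the replicate mean, cut at about 25% in these data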;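 further: 0% = plate neutral control median and 100% = total signal loss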
MITF TRPM1 HTS = MITF TRPM1 promoter activation in melanoma cells; SK-MEL-5 TRPM1-promoter luciferase, 24 h; % of positive control, neutral wells = 0; activation, % at 12.5 µM; hit rate 0.75% among 300,000;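 active means mean activation of at least 80% with every replicate also reaching 80%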;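 further: 0% = neutral control wells and 100% = parthenolide positive control wells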
Wnt bcat act = activates Wnt/beta-catenin signaling in a reporter cell assay; activation, % at 9.35 µM; activator, plate reader; hit rate 1.2% among 300,000; in the data active means activation above about 30%, passing the limit was not always enough;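 further: 0% = neutral control wells and 100% = positive control wells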
SMARCA2 act = activators of SMARCA2 function; MG213 cells, MMTV-luciferase reporter, dexamethasone, overnight; activation, % at 9.1 µM; hit rate 1% among 370,000; AID 652017; in the data active means activation above about 7.8%;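 further: 0% = vehicle wells and 100% = reference activator wells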
Starred values were filed as active, the others as inactive. In the library only some 4.3% were active in any assay of this set; here they are far more common.

O=C(COC(=O)c1ccc(Br)o1)NCc1ccc(F)cc1 was read as FGF22 binding 27*, esBAF inh -7, AF4-AF9 inh 0, MITF TRPM1 HTS 12, Wnt bcat act -1 and SMARCA2 act 3.
`COc1ccc(S[C@]2(C(=O)N3CCN(c4ncccn4)CC3)CC(=O)N(C(=O)CCc3ccccc3)[C@@H]2c2ccc(OC)cc2)cc1` gave SMARCA2 act -3.
For COc1ccc(NC(=O)c2cc(C)on2)cc1 the results were FGF22 binding 0, esBAF inh 38, AF4-AF9 inh 1, MITF TRPM1 HTS 75, Wnt bcat act 34* and SMARCA2 act 4.
For O=C1c2ccccc2-c2onc3ccc(N4CCCC4)c1c23 the results were FGF22 binding 0, AF4-AF9 inh 28*, MITF TRPM1 HTS -24, Wnt bcat act -10 and SMARCA2 act 3.
Screening Cc1ccc2c(C)c(C(=O)Nc3ccc(S(N)(=O)=O)cc3)oc2c1C returned FGF22 binding 0, esBAF inh -3, AF4-AF9 inh -2, MITF TRPM1 HTS 21, Wnt bcat act 30* and SMARCA2 act 3.
For COc1ccc(C2=NCN(c3ccc(C)cc3)C(=S)N2)cc1 the results were MITF TRPM1 HTS 60 and SMARCA2 act 3.
`CCC(C)NC(=O)c1cc(-c2ccccc2O)on1` (stereo unspecified) gave FGF22 binding 0, esBAF inh 57*, AF4-AF9 inh 1, Wnt bcat act 12 and SMARCA2 act 5.
COC(=O)C1CN(Cc2cn(Cc3ccccc3)nn2)CCS(=O)(=O)N1Cc1ccc(C)cc1 (stereo unspecified) was read as SMARCA2 act -4.
Screening COc1ccc(NC(=O)c2ccc(OC(F)F)cc2)cc1Cl returned MITF TRPM1 HTS 63 and SMARCA2 act 1.
`CSc1ccccc1OCc1cc(C(=O)N2CCN(c3ccccc3)CC2C)no1` (stereo unspecified) gave FGF22 binding 0, esBAF inh 54*, AF4-AF9 inh -1, MITF TRPM1 HTS 44, Wnt bcat act 17 and SMARCA2 act 2.
Screening Cc1csc(NC(=S)NC(=O)c2ccccc2)n1 returned FGF22 binding 0, esBAF inh inconclusive, AF4-AF9 inh -5, MITF TRPM1 HTS 109*, Wnt bcat act 24 and SMARCA2 act 4.
Screening O=C(NC(=S)NCc1ccc(Cl)cc1Cl)c1ccco1 returned FGF22 binding 43*, AF4-AF9 inh 4, MITF TRPM1 HTS 22, Wnt bcat act -3 and SMARCA2 act -3.
Screening COc1ccc(C(=O)Nc2cccc(/C(C)=N/NC(=O)c3ccc([N+](=O)[O-])c(C)c3)c2)cc1OC returned esBAF inh 24, MITF TRPM1 HTS 38, Wnt bcat act 3 and SMARCA2 act -1.
N#C/C(=C(/O)COC(=O)c1ccc(O)cc1)c1nc2ccccc2[nH]1 was read as FGF22 binding 0, esBAF inh 1, AF4-AF9 inh 0, MITF TRPM1 HTS -6, Wnt bcat act -1 and SMARCA2 act -3.
CCC(=O)Nc1nc2ccc3sc(C)nc3c2s1 was read as FGF22 binding 0, AF4-AF9 inh -1, MITF TRPM1 HTS 1, Wnt bcat act 4 and SMARCA2 act 1.
Screening COc1ccc(NC(=O)Nc2ccc3c(c2)C(=O)N([C@H](C)CO)C[C@@H](C)[C@H](CN(C)Cc2ccc(C(=O)O)cc2)OCCCC[C@@H](C)O3)cc1 returned FGF22 binding 0, esBAF inh 5 and AF4-AF9 inh -1.
`N#Cc1cccc(-c2ccc([C@@H]3[C@H](CO)N4CCCCN(S(=O)(=O)c5ccccc5)C[C@@H]34)cc2)c1` gave FGF22 binding 0, esBAF inh 3 and AF4-AF9 inh 4.
NCCCC[C@H](N)c1nnc([C@H](CCC(=O)O)NC(=O)C2CCNCC2)o1 was read as FGF22 binding 0, esBAF inh -1, AF4-AF9 inh 28*, MITF TRPM1 HTS 18, Wnt bcat act -1 and SMARCA2 act 3.
`Cc1cc(NC(c2ccc(Cl)cc2)c2ccc3cccnc3c2O)no1` (stereo unspecified) gave esBAF inh -50, MITF TRPM1 HTS -78, Wnt bcat act -2 and SMARCA2 act -1.
O=C(CSc1nnc(SCc2cccc3ccccc23)s1)Nc1ccc(S(=O)(=O)Nc2nccs2)cc1 was read as SMARCA2 act -6.
COc1ccc(NC(=O)N(C)C[C@H]2Oc3c(NS(=O)(=O)c4ccccc4)cccc3C(=O)N([C@H](C)CO)C[C@@H]2C)cc1 was read as FGF22 binding -1 and AF4-AF9 inh 0.
Screening O=C(CN1C(=O)NC2(CCCCC2)C1=O)Nc1ccc2c(c1)OCCCO2 returned FGF22 binding 0, esBAF inh inconclusive, AF4-AF9 inh -1, MITF TRPM1 HTS 130*, Wnt bcat act 44* and SMARCA2 act 2.
For COc1ccc2c(c1)CN1C(=O)N(CC(C)C)S(=O)(=O)CC21 (stereo unspecified) the results were SMARCA2 act 5.
Cc1noc(C)c1S(=O)(=O)Nc1ccc2c(c1)C(=O)N([C@H](C)CO)C[C@@H](C)[C@H](CN(C)S(=O)(=O)c1c(C)noc1C)OCCCC[C@@H](C)O2 was read as FGF22 binding 0, esBAF inh -2 and AF4-AF9 inh 2.
CCCCC(=O)Nc1cccc(NC(=O)CC)c1 was read as esBAF inh 3 and SMARCA2 act -3.
For O=C(CN1CCN(Cc2ccccc2)CC1)NC(=O)NCc1ccco1 the results were esBAF inh -1, MITF TRPM1 HTS 8 and SMARCA2 act -1.
Screening COC(=O)[C@]12C[C@H](CC(=O)N3CCSCC3)C(=O)N(Cc3ccccc3)C1=C[C@H](COCc1ccccc1)O[C@@H]2C returned SMARCA2 act -5.

Source: PubChem BioAssay
